Screening results from PubChem BioAssay.
ELG1 DNA repair: inhibitors of ELG1-dependent DNA repair in HEK293T cells; HEK293T ELG1-luciferase reporter, luminescence, 16 h; DNA damage induced by 5-fluorouridine; Potency, µM (highest dose often 46.1 µM), without a hit: at the highest dose activity change, negative = inhibition, hits mostly inhibitors; 330,000 tested, 2.3% active; also: % is scaled to controls: 0 for no effect and ±100 for the full control effect; nearly all actives have a fitted effect of over 55% in size
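Reporter activity after DNA damage by 5-fluorouridine is monitored. Compound-treated cells incubate 16 hr at 37 °C, then ONE-Glo is added for 30 min before luminescence reading.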
MCF10A rerep: inducers of DNA re-replication in MCF 10A breast cells. MCF 10A DNA re-replication, Hoechst nuclear intensity, 48 h. Potency, µM (highest dose often 46.1 µM), for inactives: top-dose activity, positive = re-replication, most hits filed as activators. 350,000 tested, 2.9% active; also: % of control where 0% means no effect; nearly all actives have a fitted effect of over 50% in size
SW480 rerep: induces DNA re-replication in SW480 colon adenocarcinoma cells; 340,000 tested, 1.8% active; SW480 DNA re-replication, Hoechst DNA content imaging, 48 h; Potency, µM (highest dose often 46.1 µM), without a hit: at the top dose re-replication activation, usual class: activators; also: % of control where 0% means no effect; nearly all actives have a fitted effect of over 55% in size
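250 cells/well; 23 nL cpd via pin tool; 48 hr, 37 C, 5% CO2; Hoechst 40 min; imager read of total nuclear intensity, ex 405/em 500-530 nm.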
KB-3-1 tox: KB-3-1 parental cell cytotoxicity | KB-3-1 viability, CellTiter-Glo ATP luminescence, 72 h | Potency, µM (top dose mostly 46.1 µM), usual class: cytotoxic | 400,000 tested, 1.4% active; also: % is scaled to controls: 0 for no effect and ±100 for the full control effect; nearly all actives have a fitted effect of over 60% in size
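Screening of KB-3-1 cells (DMEM, 10% FBS, phenol-red free) ran from lowest to highest compound concentration; after 72 h at 37 °C viability was read luminescently and curves fitted.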
KB-V1 MDR tox: kills drug-selected multidrug resistant KB-V1 cells. KB-V1 MDR cells viability, CellTiter-Glo, 72 h. AID 1347076. Potency, µM (titrated, usually from 46.1 µM), most hits filed as cytotoxic. 400,000 tested, 3.4% active; also: % is scaled to controls: 0 for no effect and ±100 for the full control effect; nearly all actives have a fitted effect of over 60% in size
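qHTS viability screen in drug-selected KB-V1 MDR cells: 72 h compound treatment at 37 degrees C, ATP luminescence end point.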
Active calls of the source: *; i = inactive; ? = inconclusive; / = not tested or not shown; [ ] = remark or other dose. The list is not random: actives were taken first. Their share in the collection is about 8.1%. Calls follow the shape of the dose curve; as a rule, active = well fitted curve in the direction sought with a large enough effect; inconclusive = small, poorly fitted or top-dose-only effect, or another doubt; inactive = no such curve, though single readings can be large; an effect the other way counts as inactive or inconclusive. Potency is read from the fitted curve at half-maximal effect.

SMILES	ELG1 DNA repair	MCF10A rerep	SW480 rerep	KB-3-1 tox	KB-V1 MDR tox
CN(C)c1nc(N)nc(CSc2ncc(Cl)cc2Cl)n1	22%	?	4%	i	15µM*
CC1CCCCN1S(=O)(=O)c1cc2c3c(c1)CC(=O)N3CCC2 (stereo unspecified)	/	/	/	i	i
COc1cc(OC)c(OC)cc1/C=c1\[nH]c(=O)/c(=C/c2cc(OC)c(OC)cc2OC)[nH]c1=O	/	/	/	?	i
CN(c1cccc(NC(=O)c2ccc(N(C)S(=O)(=O)c3ccccc3)cc2)c1)S(C)(=O)=O	16µM*	?	17%	i	?
CCOc1cc(C(=O)Nc2ccc3c4c(cccc24)C(=O)N3CC)cc(OCC)c1OCC	21µM*	19%	-6%	i	9.2µM*
CCOc1ccc(-c2cc3c(=O)n(Cc4nc(-c5ccccc5OCC)oc4C)ccn3n2)cc1Cl	/	/	/	i	i
Cc1ccc(S(=O)(=O)N(c2cccc(C(F)(F)F)c2)C2C=CS(=O)(=O)C2)cc1 (stereo unspecified)	1%	23µM*	?	i	i
Cc1ccc2oc3c(SCc4nc5ccccc5[nH]4)nc(C)nc3c2c1	0%	9%	14%	i	i
O=C1CC(N(CCc2ccccc2)C(=S)Nc2ccccc2)C(=O)N1c1ccc(F)cc1 (stereo unspecified)	?	18µM*	22%	?	i
CCCCN(CC)S(=O)(=O)c1ccc(C(=O)Nc2nnc(-c3cccs3)o2)cc1	?	?	?	8.2µM*	?
O=C(CSc1n[nH]c(=O)n1C1CC1)Nc1cc(Cl)ccc1Oc1ccccc1	?	?	-8%	i	16µM*
Cc1ccc(C(=O)CCNc2ccccc2)o1	/	7.1µM*	?	i	i
Cc1ccc(-c2nnc(Nc3ccc4c(c3)OCO4)c3ccccc23)cc1S(=O)(=O)NCCO	?	?	-1%	?	?
O=C(CCCc1nc(-c2ccc(Cl)cc2)no1)NC1CCCCC1	?	16%	-1%	?	12µM*
COC(=O)c1nn(-c2ccc(OC)cc2)c(=O)cc1O	?	-1%	9%	i	i
CC[C@@H]1C(c2ccc(F)cc2)=NN(c2ccc(Br)cc2)[C@H]1C(=O)N1CCOC1=O	8%	16µM*	0.58µM*	i	i
CCOc1ccc(-c2cc(C(=O)NCCCn3ccnc3)c3ccccc3n2)cc1	2%	0.58µM*	-18%	i	i
COc1cccc(CNC(=O)C2CCC(CNS(=O)(=O)c3ccc4c(c3)CCCC(=O)N4)CC2)c1 (stereo unspecified)	/	/	/	i	i
O=c1c2ccccc2c(C=Nc2ccc(Cl)cn2)c(O)n1-c1cc(Cl)ccc1N1CCOCC1	1%	16%	-2%	i	i
COC(=O)c1ccc(CSc2ccc3nnc(-c4ccc(OC)c(OC)c4)n3n2)o1	/	-1%	-18%	i	7.3µM*
Cc1ccccc1C(=O)N1CCN(c2ccc(NC(=O)c3cccc(OC(C)C)c3)cc2)CC1	16µM*	2%	-3%	/	/
O=C(CNC(=O)c1ccc(Cl)c([N+](=O)[O-])c1)OCN1C(=O)c2ccccc2C1=O	8%	?	27%	i	i
C=CCn1c(SCc2csc(-c3ccc(C)cc3)n2)nnc1-c1ccccc1OC	-4%	?	/	i	13µM*
c1ccc2c(c1)CCN(c1ncnc3c1[nH]c1ccccc13)C2	9.2µM*	?	?	i	9.2µM*
CC(C)c1ccc(CC(=O)N2CCC2(C)C(=O)Nc2ccc3c(c2)OCCO3)cc1 (stereo unspecified)	/	/	/	i	16µM*
SMILES	ELG1 DNA repair	MCF10A rerep	SW480 rerep	KB-3-1 tox	KB-V1 MDR tox
COCCNC(=O)/C(C#N)=C/C=C/c1ccccc1[N+](=O)[O-]	?	15µM*	23%	i	?
Cc1ccccc1NC(=O)CSc1n[nH]c(-c2ccccn2)n1	?	?	?	?	i
COc1ccc(-c2csc(NC(=O)C3CCN(C(=O)c4ccc(F)cc4)CC3)n2)cc1OC	15µM*	8%	13%	i	i
CN(C)C(CNC(=O)c1cc(S(=O)(=O)N2CCOCC2)ccc1Cl)c1cccs1 (stereo unspecified)	/	20%	9%	i	i
CC(=O)Nc1ccc(NC(=O)C2CCC(N3C(=O)C4C5C=CC(C6CC56)C4C3=O)CC2)cc1 (stereo unspecified)	10%	23µM*	2%	i	i
CCc1nnc(NC(=O)CSc2nc3c([nH]c4ccccc43)c(=O)n2-c2ccc(Cl)cc2)s1	/	/	/	i	i
CCCN1CCN(CCNC(=O)Nc2ccc(OC)cc2OC)CC1	/	/	/	i	i
COc1ccc(N2CCN(CCCNC(=O)c3ccc4nc(N5CCCCC5)sc4c3)CC2)cc1	/	/	/	i	i
Cc1ccc2c(c1)c1c3n2CCN=C3CCC1	-14%	24%	5%	?	15µM*
CCN(CC)c1ccc(S(=O)(=O)N2CCOCC2)cc1NC(=O)COC(=O)/C=C/c1ccco1	/	8%	-9%	i	i
CCOc1ccc2nc(NC(=O)c3ccc(OC)c(S(=O)(=O)N4CCOCC4)c3)sc2c1	13µM*	15%	-9%	i	i
O=C(COc1ccc([N+](=O)[O-])cc1Cl)NCCc1ccccc1	8%	-4%	18%	i	21µM*
COc1ccccc1Cc1c(-c2ccc(C#N)cc2)nc2c(Cl)cc(C(F)(F)F)cn12	/	/	/	i	i
O=C(COc1ccccc1Cl)Nc1ccc(N2CCN(C(=O)c3ccccc3)CC2)cc1	13µM*	?	?	?	?
COC(=O)C1=CN(c2ccc(C(C)(C)C)cc2)C(N)=C(C#N)C1c1cccc2ccccc12 (stereo unspecified)	/	/	/	?	i
CCOC(=O)c1[nH]c(C)c(C(=O)NCc2ccccc2Cl)c1C	/	/	/	i	i
CC1(C(=O)NS(=O)(=O)c2ccc(F)cc2F)CCN1C(=O)c1ccccc1CCc1ccccc1 (stereo unspecified)	/	/	/	i	i
CCCN1CCc2c(sc3nc(SCC)n(-c4ccccc4)c(=O)c23)C1	-28%	?	5%	i	i
Clc1nc(NCCc2ccccc2)c2cn[nH]c2n1	/	?	6%	i	1.2µM*
CC(C)CN(C(=O)C1CSC2(C)CCC(=O)N12)c1c(N)n(Cc2ccccc2)c(=O)[nH]c1=O (stereo unspecified)	-6%	28%	?	i	?
COCCNC(=O)CSc1nc(-c2ccccc2)[nH]c1-c1ccc(OC)cc1	/	/	/	i	i
CCOC(=O)c1[nH]c(C)c(C(=O)Nc2ccc(Cl)cc2)c1C	?	-2%	1%	i	i
OCC(CO)(CO)N=Cc1c(O)ccc2ccccc12	-6%	8.2µM*	0%	i	?
Cc1cccc(S(=O)(=O)Nc2nc3ccccc3nc2OC(C)C)c1	5%	-6%	-8%	i	i
Cc1ccc(-c2nnn(CC(=O)N(c3ccc4c(c3)OCCO4)C(C(=O)NCC3CCCO3)c3ccc(F)cc3)n2)o1 (stereo unspecified)	-5%	?	16µM*	i	i
CC(C)Oc1ccc(F)cc1-c1cc(C(=O)NCc2ccc(F)cc2)[nH]n1	/	/	/	i	i
